Assay results as given in PubChem BioAssay AID1159580 (chemical genetic matrix, 2015).
Where “and” joins values, the source holds several entries; their conditions need not be identical. Equal values may be shown once. In all, about 5,500 compounds went through this assay and about 2,000 (36%) were called active. Roughly 18% stayed inconclusive and do not appear here. Rule as the data show it: active = normalized growth mostly below about 0.91 (no sharp cut-off); inconclusive = no clear call, values can overlap the other calls; inactive = mostly above about 0.92. This is one part of the list.

Assay: chemical genetic growth profiling, strain panel (AID 1159580);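 also: tested at 20 µM; growth read once vehicle control cultures reached saturation at 30 °C; 1 = growth at the plate median or of vehicle wells; lower values mean less growth of the strain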
Conditions: S. cerevisiae deletion strains, growth OD

Measured: normalized growth

Cc1c(N(C)C)c(=O)n(-c2ccccc2)n1C
inactive: locus YAL013W, strain DEP1, stronger effect = lower value 0.994 | locus YAL021C, strain ccr4, stronger effect = lower value 0.981 | locus YAL026C, strain drs2, stronger effect = lower value 0.977 | locus YAL030W, strain snc1, stronger effect = lower value 0.982 | locus YBL061C, strain skt5, stronger effect = lower value 1 | locus YBR009C, strain hhf1, stronger effect = lower value 0.976 | locus YBR021W, strain FUR4, stronger effect = lower value 1.01 | locus YBR023C, strain chs3, stronger effect = lower value 0.983 | locus YBR171W, strain sec66, stronger effect = lower value 0.987 | locus YBR229C, strain ROT2, stronger effect = lower value 0.978 | locus YBR231C, strain swc5, stronger effect = lower value 0.99 | locus YBR279W, strain paf1, stronger effect = lower value 0.996 | locus YCL011C, strain gbp2, stronger effect = lower value 1.01 | locus YCL016C, strain dcc1, stronger effect = lower value 0.993 | locus YCL029C, strain bik1, stronger effect = lower value 0.972 | locus YCL061C, strain MRC1, stronger effect = lower value 0.979 | locus YCL069W, strain vba3, stronger effect = lower value 1 | locus YCR088W, strain abp1, stronger effect = lower value 1 | locus YDL005C, strain med2, stronger effect = lower value 0.96 | locus YDL035C, strain GPR1, stronger effect = lower value 0.995 | locus YDL040C, strain nat1, stronger effect = lower value 0.991 | locus YDL074C, strain BRE1, stronger effect = lower value 0.984 | locus YDL101C, strain DUN1, stronger effect = lower value 0.983 | locus YDL134C, strain PPH21, stronger effect = lower value 0.997 | locus YDL185W, strain tfp1, stronger effect = lower value 0.962 | locus YDL192W, strain arf1, stronger effect = lower value 0.98 | locus YDR001C, strain nth1, stronger effect = lower value 0.994 | locus YDR069C, strain doa4, stronger effect = lower value 0.971 | locus YDR101C, strain arx1, stronger effect = lower value 0.99 | locus YDR137W, strain rgp1, stronger effect = lower value 0.986 | locus YDR150W, strain NUM1, stronger effect = lower value 0.993 | locus YDR159W, strain sac3, stronger effect = lower value 0.948 | locus YDR162C, strain NBP2, stronger effect = lower value 0.993 | locus YDR195W, strain ref2 0.934 | locus YDR297W, strain sur2, stronger effect = lower value 1 | locus YDR318W, strain mcm21, stronger effect = lower value 0.989 | locus YDR334W, strain swr1, stronger effect = lower value 0.987 | locus YDR335W, strain msn5, stronger effect = lower value 0.993 | locus YDR388W, stronger effect = lower value 0.998 | locus YDR392W, strain spt3, stronger effect = lower value 1 | locus YDR502C, strain sam2, stronger effect = lower value 0.999 | locus YEL003W, strain gim4, stronger effect = lower value 0.997 | locus YEL037C, strain rad23, stronger effect = lower value 0.998 | locus YEL061C, strain CIN8 (second series), stronger effect = lower value 1.01 | locus YEL061C, strain CIN8, stronger effect = lower value 0.996 | locus YER015W, strain faa2, stronger effect = lower value 0.995 | locus YER016W, strain bim1, stronger effect = lower value 0.999 | locus YER110C, stronger effect = lower value 0.981 | locus YER111C, strain swi4, stronger effect = lower value 0.983 | locus YER155C, strain BEM2 (second series), stronger effect = lower value 0.989 | locus YER155C, strain BEM2, stronger effect = lower value 0.995 | locus YER167W, strain BCK2, stronger effect = lower value 0.99 | locus YFR010W, strain ubp6, stronger effect = lower value 0.986 | locus YGL078C, strain dbp3, stronger effect = lower value 0.997 | locus YGL086W, strain mad1, stronger effect = lower value 1 | locus YGL167C, strain pmr1, stronger effect = lower value 0.982 | locus YGL173C, strain kem1, stronger effect = lower value 0.96 | locus YGL227W, strain vid30, stronger effect = lower value 0.984 | locus YGL240W, strain doc1, stronger effect = lower value 0.972 | locus YGL248W, strain PDE1, stronger effect = lower value 0.998 | locus YGL253W, strain hxk2, stronger effect = lower value 1.02 | locus YGR078C, strain PAC10, stronger effect = lower value 0.985 | locus YGR135W, strain pre9, stronger effect = lower value 0.991 | locus YGR229C, strain SMI1, stronger effect = lower value 0.992 | locus YGR252W, strain gcn5, stronger effect = lower value 1.1 | locus YHR013C, strain ard1, stronger effect = lower value 0.964 | locus YHR027C, strain rpn1, stronger effect = lower value 0.996 | locus YHR030C, strain SLT2, stronger effect = lower value 0.976 and 1.04 | locus YHR079C, strain IRE1 (second series), stronger effect = lower value 0.99 | locus YHR079C, strain IRE1, stronger effect = lower value 1.01 | locus YHR094C, strain hxt1, stronger effect = lower value 0.978 | locus YHR129C, strain ARP1, stronger effect = lower value 0.993 | locus YHR142W, strain chs7, stronger effect = lower value 1.02 | locus YHR200W, strain rpn10, stronger effect = lower value 0.999 | locus YIL066C, strain RNR3, stronger effect = lower value 0.992 | locus YIL073C, strain SPO22, stronger effect = lower value 0.923 | locus YIL125W, strain kgd1, stronger effect = lower value 0.99 | locus YIR030C, strain dcg1, stronger effect = lower value 0.99 | locus YJL092W, strain hpr5, stronger effect = lower value 1 | locus YJL095W, strain BCK1 (second series), stronger effect = lower value 0.997 | locus YJL095W, strain BCK1, stronger effect = lower value 0.966 and 1.04 | locus YJL115W, strain asf1, stronger effect = lower value 0.995 | locus YJL129C, strain trk1, stronger effect = lower value 0.983 | locus YJL134W, strain LCB3, stronger effect = lower value 0.997 | locus YJL154C, strain vps35, stronger effect = lower value 0.987 | locus YJL166W, strain qcr8, stronger effect = lower value 0.982 | locus YJL168C, strain set2, stronger effect = lower value 0.99 | locus YJL187C, strain SWE1 (second series), stronger effect = lower value 0.975 | locus YJR043C, strain POL32, stronger effect = lower value 0.986 | locus YJR066W, strain TOR1, stronger effect = lower value 0.972 | locus YJR075W, strain HOC1, stronger effect = lower value 0.997
